According to PubChem BioAssay:
Active and inactive are the calls of the source.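 Rule for the calls, unless noted: active = viability loss from added drug above about 55%, and viability with drug at most 40%, in both replicates (limit read from the data, passing the limit was not always enough); inconclusive = both conditions met in only one replicate; inactive = neither replicate meets both conditions.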

Columns and labels:
[1] = reduced viability of SK-BR-3 breast cancer cells – cell-based, 24 h, human, pilot screen (AID 572;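 active = viability at or below 10% of carrier control in both of two separate runs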;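 note: compound exposure lasted between 18 and 24 h rather than exactly 24 h; 100% = carrier-treated control wells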); settings: SK-BR-3 viability, CellTiter-Glo luminescence, at 10 µM, stronger effect = lower value
[2] = H69AR cell proliferation blockers – human, duplicate replicates, primary screen (AID 580;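 active = viability at or under a set limit in both replicates, limit being median viability minus 3 SD, cut at about 48% in these data, passing the limit was not always enough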;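 note: 100% = mean luminescence of untreated wells and 0% = no signal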); settings: H69AR lung tumor cells viability, ATP luminescence, 72 h; at 10 µM; stronger effect = lower value
[3] = MRP1 drug-resistance reversers in H69AR cells – cell-based, doxorubicin co-treatment, pilot screen (AID 601); settings: CellTiter-Glo, 72 h, at 10 µM; for differential viability (reversal): stronger effect = higher value
[4] = yeast transport mutant growth inhibition pilot in 384-well plates, post-Golgi transport modulator project (AID 636; in the data active = inhibition above about 31%); settings: absorbance 615 nm, about 18 h, stronger effect = higher value
[5] = growth suppression of yeast trafficking mutant, preliminary HTS, modulators of trafficking downstream of Golgi apparatus project, 1536-format plate, OD 615 nm (AID 637; in the data active = inhibition above about 30%); settings: yeast transport mutant growth, absorbance 615 nm, 18 h; stronger effect = higher value
[6] = HUVEC growth inhibition – cell-based, human, primary screen (AID 575;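 active = viability at or below 30% in both replicate assays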;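 note: 100% = median of untreated cell wells with 0.1% DMSO on each plate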); settings: HUVEC proliferation, CellTiter-Glo luminescence, 72 h; at 10 µM; stronger effect = lower value
[7] = H69AR cells + 2 uM doxorubicin, measured here: viability with 2 uM doxorubicin, stronger effect = lower value
[8] = H69AR cells, compound alone cytotoxicity

SMILES | viability [1] | viability [2] | differential viability (reversal) ([3]; H69AR cells + 2 uM doxorubicin) | viability [3, 7] [%] | viability [3, 8] [%] | inhibition [4] | inhibition [5] | viability [6]
CCc1oc2ccccc2c1C(=O)c1cc(Br)c(O)c(Br)c1 | 95% (inactive) | 79% (inactive) | -23.2% (inactive) | 102 | 79 | -0.52% (inactive) | 54.7% (active) | –
COc1cc2nc(N3CCN(C(=O)c4ccco4)CC3)nc(N)c2cc1OC | 53% (inactive) | – | -13.4% (inactive) | 28.9 | 15.4 | 2.47% (inactive) | -0.17% (inactive) | –
Nc1nnc(SCC(=O)N2CCN(c3ccccc3)CC2)n1-c1ccccc1 | – | 90% (inactive) | 7.97% (inactive) | 82.1 | 90 | -0.78% (inactive) | 2.06% (inactive) | 80.6% (inactive)
CC(=O)NC1=NC(=O)/C(=C/N2CCCCC2)S1 | – | 95.9% (inactive) | 5.1% (inactive) | 90.8 | 95.9 | -1.97% (inactive) | -2.22% (inactive) | 99.5% (inactive)
CCC(=O)Oc1ccc(/C(CC)=C(\CC)c2ccc(OC(=O)CC)cc2)cc1 | 131% (inactive) | – | -40.5% (inactive) | 49.2 | 8.75 | -0.39% (inactive) | -4.67% (inactive) | –
COc1ccc(Cl)cc1N1CCN(CCNC(=O)Nc2ccccc2C)CC1 | 85% (inactive) | – | -22.7% (inactive) | 71.4 | 48.7 | -4.93% (inactive) | 4.91% (inactive) | –
Cc1cc(C)n(-c2ccc3cccc(NS(C)(=O)=O)c3n2)n1 | – | 27.6% (active) | -22.8% (inactive) | 50.4 | 27.6 | -6% (inactive) | 7.46% (inactive) | 14.3% (active)
Cc1ccc(-c2ccc(=O)n(CCC(=O)NCCN3CCCCC3C)n2)cc1 (stereo unspecified) | – | 91.3% (inactive) | 1.11% (inactive) | 90.2 | 91.3 | -4.27% (inactive) | -5.56% (inactive) | 94.9% (inactive)
CC(C)CN1C(=O)c2ccc(C(=O)Nc3nccs3)cc2C1=O | – | 104% (inactive) | 21.4% (inactive) | 82.6 | 104 | 0.39% (inactive) | 0.63% (inactive) | 90.8% (inactive)
CC(=O)C(Sc1ncnc2c1nnn2-c1ccc(F)cc1)C(=O)N(C)C (stereo unspecified) | 136% (inactive) | – | -12.3% (inactive) | 61 | 48.7 | -3.12% (inactive) | 4.1% (inactive) | –
O=C(CNCCC1=CCCCC1)Nc1ccccc1N1CCCCC1 | 102% (inactive) | – | -5.31% (inactive) | 66.9 | 61.6 | -1.08% (inactive) | 6.51% (inactive) | –
CCOc1cc(C)c(C(C)C)cc1S(=O)(=O)N1CCN(C)CC1 | – | 96.2% (inactive) | 2.99% (inactive) | 93.2 | 96.2 | 1.84% (inactive) | -5.71% (inactive) | 96.1% (inactive)
O=C1C2ON(c3ccccc3)C(c3cccnc3)C2C(=O)N1c1ccccc1 (stereo unspecified) | – | 89.8% (inactive) | 2.77% (inactive) | 87.1 | 89.8 | -1.45% (inactive) | -10.3% (inactive) | 104% (inactive)
N=c1sc2ccccc2n1-c1ccccc1 | – | 89% (inactive) | 6.59% (inactive) | 82.4 | 89 | -3.12% (inactive) | 3.33% (inactive) | 102% (inactive)
O=C1C2C3C=CC(C3)C2C(=O)N1CNc1ccc(O)cc1 (stereo unspecified) | – | 90.7% (inactive) | -11.8% (inactive) | 102 | 90.7 | 0.13% (inactive) | -4.6% (inactive) | 93.7% (inactive)
Cc1cc(-n2c(C)cc(C(=O)CSc3nnnn3-c3ccc(Cl)cc3)c2C)no1 | 81.5% (inactive) | – | 4.86% (inactive) | 44.3 | 49.2 | -3.73% (inactive) | -5.56% (inactive) | –
CCN1CCN(Cc2ccccc2NC(=O)Nc2ccc(C)cc2)CC1 | – | 98% (inactive) | 11.2% (inactive) | 86.8 | 98 | -5.92% (inactive) | -0.16% (inactive) | 89.7% (inactive)
Clc1ccc(OCc2nnc(SCCN3CCCCC3)n2Cc2ccco2)cc1 | 90% (inactive) | – | -4.72% (inactive) | 43.3 | 38.6 | -7.33% (inactive) | -1.82% (inactive) | –
C=C(CC)C(=O)c1ccc(OCC(=O)O)c(Cl)c1Cl | 86% (inactive) | – | 0.86% (inactive) | 48.5 | 49.4 | -2.47% (inactive) | -0.5% (inactive) | –
O=C(NC1CC1)c1cccc(Nc2ccc(-c3ccc4c(c3)OCCO4)nn2)c1 | 76% (inactive) | – | -12% (inactive) | 61.2 | 49.1 | -0.81% (inactive) | -5.82% (inactive) | –
